Results published in PubChem BioAssay (Tox21).
Inconclusive results are not listed. Where a call stands in place of a potency, no number is given. Active and inactive are the calls of the source. The call rests on the fitted dose curve; in most records, active means well fitted curve in the direction sought with a large enough effect in the repeat runs; inconclusive means weak or mixed curves; inactive means no such curve, though single readings can be large; an effect the other way counts as inactive or inconclusive.

Test system: not listed separately
Assay: qHTS assay to identify small molecule antagonists of the estrogen receptor alpha (ER-alpha) signaling pathway using the BG1 cell line in the presence of 0.1 nM 17-beta-estradiol - cell viability counter screen (AID 1259241); further: nearly all actives have a fitted effect of over 40% in size
Settings: VM7Luc4E2 (BG1) viability, CellTiter-Fluor protease, 22 h, 0.1 nM estradiol agonist added; series mostly up to 92.4 µM
Method in brief: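 Measures cytotoxicity alongside the ER-alpha antagonist readout: VM7Luc4E2 cells, charcoal-stripped serum, 0.1 nM 17beta-estradiol final, 22 hr compound incubation at 37C, CellTiter-Fluor fluorescence.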

SMILES	Potency
O=[N+]([O-])c1cc(C(F)(F)F)ccc1Cl	inactive
COCN(COC)c1nc(N(COC)COC)nc(N(COC)COC)n1	inactive
CCCCCCCC(=O)O	inactive
CC(O)CNCC(C)O (stereo not given)	inactive
C=CC(=O)NCOCCCC	inactive
CN=C(NC#N)NCCSCc1nc[nH]c1C	inactive
CCCN(CCC)C(=O)SCC	inactive
CC/C=C(\C(=O)N[C@@H]1C(=O)N2C(C(=O)OCOC(=O)C(C)(C)C)=C(COC(N)=O)CS[C@H]12)c1csc(N)n1	inactive
N[C@@H](Cc1cc(I)c(Oc2ccc(O)c(I)c2)c(I)c1)C(=O)O	inactive
Cc1ccncc1	inactive
CCCCCCCCO	inactive
Cc1nnc(NS(=O)(=O)c2ccc(N)cc2)s1	inactive
NC(=O)NC(N)=O	inactive
Nc1nc(N)c2nc(-c3ccccc3)c(N)nc2n1	inactive
CCCCCCCCCCCCCC(=O)O	inactive
CCc1cccc(CC)c1N	inactive
Cc1ccccc1Cl	inactive
Cc1cc(C)cc(O)c1	inactive
CC(C=O)Cc1ccc(C(C)(C)C)cc1 (stereo not given)	inactive

SMILES	Potency
CCOC(=O)c1ccc(O)cc1	inactive
Nc1cccc(C(F)(F)F)c1	inactive
CCCCC(CC)COC(=O)c1ccc(C(=O)OCC(CC)CCCC)cc1 (stereo not given)	inactive
CCCOCC(C)O (stereo not given)	inactive
CCCCC(=O)O	inactive
CC(=O)Nc1ccc(CC(=O)O)cc1	inactive
CC(C)(CO)CO	inactive
OB(O)O	inactive
OCC(O)CS (stereo not given)	inactive
OC[C@H]1O[C@@H](Oc2ccc(O)cc2)[C@H](O)[C@@H](O)[C@@H]1O	inactive
COc1c2ccoc2cc2oc(=O)ccc12	inactive
CO[Si](CCCNCCN)(OC)OC	inactive
Nc1cccc(N)n1	inactive
CC(C)=CCC/C(C)=C/C=O	inactive
CCCCCCC(=O)O	inactive
CCCCCCCCCCCC(=O)N(C)CC(=O)O	inactive
O=[N+]([O-])c1ccccc1C(F)(F)F	inactive
O=c1c(O)c(-c2ccc(O)c(O)c2)oc2cc(O)cc(O)c12	inactive
Cc1ccc(C(C)C)cc1	inactive

Test system: not listed separately
Assay: qHTS assay to identify small molecule antagonists of the androgen receptor (AR) signaling pathway using the MDA cell line in the presence of 0.5 nM R1881 - cell viability counter screen (AID 1259242); further: nearly all actives have a fitted effect of over 45% in size
Settings: MDA-kb2 viability, CellTiter-Fluor protease fluorescence, 16 h; series mostly up to 92.4 µM
Method in brief: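 R1881 at 0.5 nM final stimulated MDA-kb2 cells during 16 hr compound treatment at 37C. Cytotoxicity read: CellTiter-Fluor fluorescence after 30 min.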

SMILES	Potency
O=[N+]([O-])c1cc(C(F)(F)F)ccc1Cl	inactive
COCN(COC)c1nc(N(COC)COC)nc(N(COC)COC)n1	inactive
CCCCCCCC(=O)O	inactive
CC(O)CNCC(C)O (stereo not given)	inactive
C=CC(=O)NCOCCCC	inactive
CN=C(NC#N)NCCSCc1nc[nH]c1C	inactive
CCCN(CCC)C(=O)SCC	inactive
CC/C=C(\C(=O)N[C@@H]1C(=O)N2C(C(=O)OCOC(=O)C(C)(C)C)=C(COC(N)=O)CS[C@H]12)c1csc(N)n1	inactive
N[C@@H](Cc1cc(I)c(Oc2ccc(O)c(I)c2)c(I)c1)C(=O)O	inactive
Cc1ccncc1	inactive
CCCCCCCCO	inactive
Cc1nnc(NS(=O)(=O)c2ccc(N)cc2)s1	inactive
NC(=O)NC(N)=O	inactive
Nc1nc(N)c2nc(-c3ccccc3)c(N)nc2n1	inactive
CCCCCCCCCCCCCC(=O)O	inactive
CCc1cccc(CC)c1N	inactive
Cc1ccccc1Cl	inactive
Cc1cc(C)cc(O)c1	inactive
CC(C=O)Cc1ccc(C(C)(C)C)cc1 (stereo not given)	inactive

SMILES	Potency
CCOC(=O)c1ccc(O)cc1	inactive
Nc1cccc(C(F)(F)F)c1	inactive
CCCCC(CC)COC(=O)c1ccc(C(=O)OCC(CC)CCCC)cc1 (stereo not given)	inactive
CCCOCC(C)O (stereo not given)	inactive
CCCCC(=O)O	inactive
CC(=O)Nc1ccc(CC(=O)O)cc1	inactive
CC(C)(CO)CO	inactive
OB(O)O	inactive
OCC(O)CS (stereo not given)	inactive
OC[C@H]1O[C@@H](Oc2ccc(O)cc2)[C@H](O)[C@@H](O)[C@@H]1O	inactive
COc1c2ccoc2cc2oc(=O)ccc12	inactive
CO[Si](CCCNCCN)(OC)OC	inactive
Nc1cccc(N)n1	inactive
CC(C)=CCC/C(C)=C/C=O	inactive
CCCCCCC(=O)O	inactive
CCCCCCCCCCCC(=O)N(C)CC(=O)O	inactive
O=[N+]([O-])c1ccccc1C(F)(F)F	inactive
O=c1c(O)c(-c2ccc(O)c(O)c2)oc2cc(O)cc(O)c12	inactive
Cc1ccc(C(C)C)cc1	inactive

Target: Androgen receptor (Homo sapiens) (UniProt P10275)
Assay: qHTS assay to identify small molecule antagonists of the androgen receptor (AR) signaling pathway using the MDA cell line in the presence of 0.5 nM R1881 (AID 1259243); further: nearly all actives have a fitted effect of over 50% in size
Settings: MDA-kb2 MMTV-luciferase, R1881 0.5 nM, 16 h; series mostly up to 92.4 µM
Method in brief: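 We exposed MDA-kb2 cells to compounds under 0.5 nM R1881 stimulation for 16 hr at 37C and quantified MMTV-driven luciferase by luminescence.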

Androgen receptor (Homo sapiens), sequence (P10275 whole entry, looked up): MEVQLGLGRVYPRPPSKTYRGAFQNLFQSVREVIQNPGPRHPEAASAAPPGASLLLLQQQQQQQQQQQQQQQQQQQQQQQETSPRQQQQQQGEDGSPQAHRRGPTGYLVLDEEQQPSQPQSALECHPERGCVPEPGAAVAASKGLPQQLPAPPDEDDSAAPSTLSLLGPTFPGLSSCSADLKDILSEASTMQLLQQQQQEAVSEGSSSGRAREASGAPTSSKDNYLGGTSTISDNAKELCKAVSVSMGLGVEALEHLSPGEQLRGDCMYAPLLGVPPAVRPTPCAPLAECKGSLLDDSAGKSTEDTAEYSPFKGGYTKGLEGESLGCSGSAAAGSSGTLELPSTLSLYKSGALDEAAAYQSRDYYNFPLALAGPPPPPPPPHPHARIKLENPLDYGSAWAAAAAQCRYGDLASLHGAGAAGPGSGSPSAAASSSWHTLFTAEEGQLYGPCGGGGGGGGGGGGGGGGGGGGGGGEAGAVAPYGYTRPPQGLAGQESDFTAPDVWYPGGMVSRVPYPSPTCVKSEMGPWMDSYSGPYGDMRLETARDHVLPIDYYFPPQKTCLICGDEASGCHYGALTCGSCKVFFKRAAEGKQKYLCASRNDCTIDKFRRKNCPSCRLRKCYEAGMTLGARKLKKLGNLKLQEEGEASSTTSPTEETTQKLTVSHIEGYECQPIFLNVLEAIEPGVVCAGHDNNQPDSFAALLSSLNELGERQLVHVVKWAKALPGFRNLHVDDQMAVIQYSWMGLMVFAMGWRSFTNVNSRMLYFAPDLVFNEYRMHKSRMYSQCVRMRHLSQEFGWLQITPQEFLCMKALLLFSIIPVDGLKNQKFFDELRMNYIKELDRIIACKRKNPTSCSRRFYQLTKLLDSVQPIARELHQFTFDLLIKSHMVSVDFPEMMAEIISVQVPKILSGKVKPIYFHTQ

SMILES	Potency
O=[N+]([O-])c1cc(C(F)(F)F)ccc1Cl	inactive
CCCN(CCC)C(=O)SCC	inactive
Cc1nnc(NS(=O)(=O)c2ccc(N)cc2)s1	inactive
Nc1nc(N)c2nc(-c3ccccc3)c(N)nc2n1	inactive
CCc1cccc(CC)c1N	inactive
Cc1ccccc1Cl	inactive
CC(C=O)Cc1ccc(C(C)(C)C)cc1 (stereo not given)	inactive
CCCCC(CC)COC(=O)c1ccc(C(=O)OCC(CC)CCCC)cc1 (stereo not given)	inactive
CCCOCC(C)O (stereo not given)	inactive
CC(C)(CO)CO	inactive
OCC(O)CS (stereo not given)	inactive
CO[Si](CCCNCCN)(OC)OC	inactive
O=[N+]([O-])c1ccccc1C(F)(F)F	inactive
Cc1ccc(C(C)C)cc1	inactive
